In PubChem BioAssay AID1159580 (chemical genetic matrix, 2015):
Hit rate of the full screen: of about 5,500 compounds, about 2,000 (36%) were called active. Not shown: some 18% with an inconclusive outcome. Rule as the data show it: active = normalized growth mostly below about 0.91 (no sharp cut-off); inconclusive = no clear call, values can overlap the other calls; inactive = mostly above about 0.92. This is one part of the list.

Experiment: chemical genetic growth profiling, strain panel (AID 1159580);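 also: tested at 20 µM; growth read once vehicle control cultures reached saturation at 30 °C; 1 = growth at the plate median or of vehicle wells; lower values mean less growth of the strain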
Conditions: S. cerevisiae deletion strains, growth OD

Measured: normalized growth

CC(=O)Oc1ccc(Cl)c2cccnc12
active: locus YAL013W, strain DEP1, hits give low values 0.0553 | locus YAL021C, strain ccr4, hits give low values 0.069 | locus YAL026C, strain drs2, hits give low values 0.0608 | locus YAL030W, strain snc1, hits give low values 0.0564 | locus YBL061C, strain skt5, hits give low values 0.0591 | locus YBR009C, strain hhf1, hits give low values 0.0605 | locus YBR021W, strain FUR4, hits give low values 0.0898 | locus YBR023C, strain chs3, hits give low values 0.0596 | locus YBR171W, strain sec66, hits give low values 0.0822 | locus YBR229C, strain ROT2, hits give low values 0.0477 | locus YBR231C, strain swc5, hits give low values 0.0648 | locus YBR279W, strain paf1, hits give low values 0.0603 | locus YCL011C, strain gbp2, hits give low values 0.0571 | locus YCL016C, strain dcc1, hits give low values 0.0644 | locus YCL029C, strain bik1, hits give low values 0.0625 | locus YCL069W, strain vba3, hits give low values 0.0622 | locus YCR088W, strain abp1, hits give low values 0.0643 | locus YDL005C, strain med2, hits give low values 0.0757 | locus YDL035C, strain GPR1, hits give low values 0.0496 | locus YDL040C, strain nat1, hits give low values 0.0609 | locus YDL074C, strain BRE1, hits give low values 0.0748 | locus YDL101C, strain DUN1, hits give low values 0.0607 | locus YDL134C, strain PPH21, hits give low values 0.0511 | locus YDL185W, strain tfp1, hits give low values 0.0604 | locus YDL192W, strain arf1, hits give low values 0.0619 | locus YDR001C, strain nth1, hits give low values 0.064 | locus YDR069C, strain doa4, hits give low values 0.0614 | locus YDR101C, strain arx1, hits give low values 0.0604 | locus YDR137W, strain rgp1, hits give low values 0.0888 | locus YDR150W, strain NUM1, hits give low values 0.0581 | locus YDR159W, strain sac3, hits give low values 0.0841 | locus YDR162C, strain NBP2, hits give low values 0.0464 | locus YDR195W, strain ref2 0.118 | locus YDR297W, strain sur2, hits give low values 0.0582 | locus YDR318W, strain mcm21, hits give low values 0.064 | locus YDR334W, strain swr1, hits give low values 0.0646 | locus YDR335W, strain msn5, hits give low values 0.0695 | locus YDR388W, hits give low values 0.0563 | locus YDR392W, strain spt3, hits give low values 0.0734 | locus YDR502C, strain sam2, hits give low values 0.0661 | locus YEL003W, strain gim4, hits give low values 0.0532 | locus YEL037C, strain rad23, hits give low values 0.0595 | locus YEL061C, strain CIN8 (second series), hits give low values 0.0644 | locus YEL061C, strain CIN8, hits give low values 0.0486 | locus YER015W, strain faa2, hits give low values 0.0637 | locus YER016W, strain bim1, hits give low values 0.0578 | locus YER110C, hits give low values 0.0806 | locus YER111C, strain swi4, hits give low values 0.076 | locus YER155C, strain BEM2 (second series), hits give low values 0.094 | locus YER155C, strain BEM2, hits give low values 0.0723 | locus YER167W, strain BCK2, hits give low values 0.0497 | locus YFR010W, strain ubp6, hits give low values 0.0687 | locus YGL078C, strain dbp3, hits give low values 0.0682 | locus YGL086W, strain mad1, hits give low values 0.0595 | locus YGL167C, strain pmr1, hits give low values 0.0737 | locus YGL173C, strain kem1, hits give low values 0.0684 | locus YGL227W, strain vid30, hits give low values 0.0677 | locus YGL240W, strain doc1, hits give low values 0.0722 | locus YGL248W, strain PDE1, hits give low values 0.046 | locus YGL253W, strain hxk2, hits give low values 0.0586 | locus YGR078C, strain PAC10, hits give low values 0.0495 | locus YGR135W, strain pre9, hits give low values 0.0649 | locus YGR252W, strain gcn5, hits give low values 0.186 | locus YHR013C, strain ard1, hits give low values 0.104 | locus YHR027C, strain rpn1, hits give low values 0.0596 | locus YHR030C, strain SLT2, hits give low values 0.0501 | locus YHR079C, strain IRE1 (second series), hits give low values 0.0563 | locus YHR094C, strain hxt1, hits give low values 0.0602 | locus YHR129C, strain ARP1, hits give low values 0.056 | locus YHR142W, strain chs7, hits give low values 0.0762 | locus YHR200W, strain rpn10, hits give low values 0.0647 | locus YIL066C, strain RNR3, hits give low values 0.0516 | locus YIL073C, strain SPO22, hits give low values 0.118 | locus YIL125W, strain kgd1, hits give low values 0.0601 | locus YIR030C, strain dcg1, hits give low values 0.0565 | locus YJL092W, strain hpr5, hits give low values 0.0615 | locus YJL095W, strain BCK1 (second series), hits give low values 0.0566 | locus YJL095W, strain BCK1, hits give low values 0.0546 | locus YJL115W, strain asf1, hits give low values 0.0797 | locus YJL129C, strain trk1, hits give low values 0.0818 | locus YJL134W, strain LCB3, hits give low values 0.0495 | locus YJL154C, strain vps35, hits give low values 0.0615 | locus YJL164C, strain tpk1, hits give low values 0.0597 | locus YJL166W, strain qcr8, hits give low values 0.0614 | locus YJL168C, strain set2, hits give low values 0.062 | locus YJL187C, strain SWE1 (second series), hits give low values 0.0475
